The structures appear in SMILES notation. Out of some 1,600 compounds screened, about 1,100 (69%) were called active. The set was probably picked from earlier hits. Not all results are given here. Measured potencies and affinities stand elsewhere. Inconclusive results are not listed. Unmarked numbers belong to inactive results.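 The calls were made as follows: active = signal drop with fitted half-maximal concentration no higher than twice the top valid tested concentration; inconclusive = flat curve with 30 to 70% signal loss, or poor fit; inactive = the rest, including signal rises and flat curves within 30%.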 Non-standard residues stand in square brackets, D forms with d. Residues, ends and D or L forms follow the SMILES beside them. *: point of attachment. Ac5c = NC1(C(=O)O)CCCC1; Cbz = O=C(OCc1ccccc1)*

The assay in a line: HepG2 cell cytotoxicity, dose response, cytotoxicity control for Shn3 inhibitor project, CellTiter-Glo, cherry-picked (AID 624134).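 Also: 0% = median of neutral control wells and -100% = median of positive control wells.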 To be noted: HepG2 viability, CellTiter-Glo ATP luminescence, 48 h; series mostly up to 35 µM; activity change, negative = cytotoxicity: at the top concentration. For orientation: ATP-based viability assays read luminescence as a measure of living cells.
`CC(C)c1nnc(NC(=O)CCS(=O)(=O)c2nc(-c3cccs3)cc(C(F)(F)F)n2)s1`: the “activity change, negative = cytotoxicity” value is -52.3%.

With `COc1ccccc1-c1cc(C(F)(F)F)nc(S(=O)(=O)CCCC(=O)Nc2cccnc2Cl)n1`, the “activity change, negative = cytotoxicity” value is 10.7% [at 16 µM]. As for `COC(=O)c1ccc(N2CCN(S(=O)(=O)c3ccc(C)cc3)CC2)c([N+](=O)[O-])c1`, the figure is -5.05%. With `O=C1CC2(CCN(C(=O)c3ccccc3F)CC2)Oc2ccccc21`, the “activity change, negative = cytotoxicity” value is -2.72%. As for `O=C(CSc1c2c(nc3ccc(Cl)cc13)CCCC2)NCc1ccco1`, the figure is -13.9%. For the compound `CSCCC(NC(=O)c1ccccc1)C(=O)OCC(=O)N(C)CCC#N` (stereo not drawn), the “activity change, negative = cytotoxicity” value is -5.72%.

Regarding `CC[C@@H](C(=O)[C@@H](C)[C@@H](O)[C@H](C)CCc1ccc(C)c(O)c1C(=O)O)[C@H]1O[C@](CC)([C@H]2CC[C@](O)(CC)[C@H](C)O2)C[C@@H]1C`, the “activity change, negative = cytotoxicity” value is 25.4%. As to `Cc1cc(C)n2nc(SCc3cccc(S(=O)(=O)N(C)C)c3)nc2n1`, the “activity change, negative = cytotoxicity” value is -6.75%. For the compound `CC(C)NCC(O)COc1cccc2ccccc12` (stereo not drawn), the “activity change, negative = cytotoxicity” value was -1.75%. The result for `CCn1c(C)nc2cc(-c3nnc(-c4c(-c5ccccc5)noc4C)o3)ccc21` reads -9.46%; that for `COc1ccc(N(C)C(=O)c2ccc3snnc3c2)cc1`, -7.24%; that for `COc1ccc(-c2ccc(Nc3ccc(S(=O)(=O)N4CCCC4)cc3)nn2)cc1OC`, -6.38%. Take `COC(=O)Oc1ccc(/C=C/C(=O)OC(C)C)cc1OC(=O)OC`: the “activity change, negative = cytotoxicity” value was -16.1%. As for `Cc1ccc(C(=O)/C=C/c2ccc(-c3ccc(C)cc3)o2)cc1`, the figure is -19.4%; as for `CCc1c(C)nc2cc(-c3ccc(OC)c(OC)c3)nn2c1NCC1CC1`, -10.7%. Regarding `C=CS(=O)(=O)c1sc(Cl)c(N2CCOCC2)c1[N+](=O)[O-]`, the “activity change, negative = cytotoxicity” value was -16.6%. For the compound `COc1ccc(-c2nsc3c(N4CCCCC4C)ncnc23)cc1` (stereo not drawn), the “activity change, negative = cytotoxicity” value was -2.42%.

On to `CC(Cc1cccs1)NC(=O)Nc1ccc(F)cc1` (stereo not drawn), for which the “activity change, negative = cytotoxicity” value was -3.13%.

`COc1ccc(CNC(=O)C(c2ccc(C)cc2)N(Cc2cccs2)C(=O)c2ccc3c(c2)OCCO3)cc1` (stereo not drawn): the “activity change, negative = cytotoxicity” value was -11.3%. Turning to `COc1ccc(C(O)c2nc(-c3cccc(F)c3)cs2)cc1` (stereo not drawn), the “activity change, negative = cytotoxicity” value is -10.4%. As for `O=C(C1=C[C@@H](C2CC2)C[C@@H](OCCCCO)O1)N1CCN(Cc2ccccc2)CC1`, the figure is -3.33%. The result for `NC(=O)c1cc(N2C(=O)C=CC2=O)ccc1Cl` reads -12.6%. The result for `CC(C)C(NC(=O)c1ccc(Cl)cc1Cl)C(=O)N1CCN(S(=O)(=O)c2ccccc2)CC1` (stereo not drawn) reads -15.1%; that for `O=C(Cc1ccccc1)NCCS(=O)c1ccc(Cl)cc1` (stereo not drawn), 0.411%; that for `Nc1nnc(SCC(=O)Nc2ccc(N3CCOCC3)cc2)s1`, 14.7%. Take `CCCc1ccc(C(=O)NNc2cc(Cl)ccc2Cl)cc1`: the “activity change, negative = cytotoxicity” value is -8.35%. The result for `O=C(c1ccc(S(=O)(=O)c2ccc(F)cc2)c([N+](=O)[O-])c1)N1CCCCCC1` reads -6.03%; that for `OCCNc1nc(Nc2ccc(Cl)cc2)nc(N2CCCC2)n1`, -5.38%. As for `CCCn1c(C)cc(C(=O)CN2C(=O)c3ccccc3S2(=O)=O)c1C`, the figure is 0.847%; as for `O=C1S/C(=C\c2ccc(N3CCOCC3)o2)C(=O)N1Cc1c(F)cccc1Cl`, -15.7%; as for `COc1c(C)cc(C(=O)C2CCCN(C(=O)c3cccc(-n4cccn4)c3)C2)cc1C` (stereo not drawn), -3.56%.

For the compound `Cc1nc2scc(C)n2c(=O)c1S(=O)(=O)Nc1ccc(N2CCOCC2)c(Cl)c1`, the “activity change, negative = cytotoxicity” value was -6.26%. `O=C(CSc1nc2ncc(Cl)cc2[nH]1)N1CCOCC1`: the “activity change, negative = cytotoxicity” value is -4.52%.

With `CC(C)(C)C(=O)Nc1ccc(NC(=O)c2ccco2)nc1`, the “activity change, negative = cytotoxicity” value is -10.1%. As for `COc1ccc(S(=O)(=O)NCCC(=O)OCC(=O)NC2CC2)cc1`, the figure is -16.9%; as for `O=C(CSc1nnc(Nc2ccccc2)s1)NC1CCS(=O)(=O)C1` (stereo not drawn), -8.91%; as for `Cc1ccc(S(=O)(=O)N2CCCCC2)cc1NS(=O)(=O)c1ccccc1F`, -9.02%. On to `COc1cccc(C2CC(c3ccc(C)cc3)=NN2C(=O)c2ccccc2F)c1OC` (stereo not drawn), for which the “activity change, negative = cytotoxicity” value was -7.78%.

With `Cc1cc(C(=O)Cn2cnc3cc(F)ccc3c2=O)c(C)n1C1CC1`, the “activity change, negative = cytotoxicity” value was -1.41%. As for `CCCc1nc([N+](=O)[O-])c(S(=O)(=O)c2ccccc2)n1CC(C)C`, the figure is -25.5%. In the case of `Cc1ccc(C(=O)Nc2ccc3c(c2)C(=O)N(CC2CCCO2)C3=O)cc1` (stereo not drawn), the “activity change, negative = cytotoxicity” value was -10.1%. The result for `COc1ccc([C@@]23Oc4cc(OC)cc(OC)c4[C@]2(O)[C@H](O)[C@H](C(=O)N(C)C)[C@H]3c2ccccc2)cc1` reads -8.25%. On to `CCN(CC)C(=O)C1CCCN(c2ccc([N+](=O)[O-])cc2[N+](=O)[O-])C1` (stereo not drawn), for which the “activity change, negative = cytotoxicity” value was -12.1%. Turning to `CCCCN1CC(COCc2ccccc2)Oc2cccc(Oc3ccc(C(C)C)cc3)c2S1(=O)=O` (stereo not drawn), the “activity change, negative = cytotoxicity” value is -4.99%. Consider `COc1cccc(-c2nc(NC3CCCC3)c3ccccc3n2)c1O`, for which the “activity change, negative = cytotoxicity” value was -14.4%.

On to `O=C(N[C@@H]1C/C=C\C[C@@H](CC(=O)N(CCO)Cc2ccccc2)C(=O)NC[C@H](c2ccccc2)OC1=O)OCC1c2ccccc2-c2ccccc21`, for which the “activity change, negative = cytotoxicity” value was 2.33%. The result for `Cc1ccc(-c2nc3cccnc3o2)cc1NC(=O)COc1ccc(C(C)(C)C)cc1` reads -27.5%; that for `CC(C)CCC(C(=O)O)C(C)CC(=O)NNC(=O)c1ccco1` (stereo not drawn), -2.17%; that for `CC(C)(C)N(Cc1ccccc1)C(=O)COC(=O)CCc1c[nH]c2ccccc12`, -8.24%. For the compound `CCCCCCN1C[C@H](n2cc(-c3ccc(F)cc3)nn2)[C@@H](O)C[C@@H]1c1ccc(Cl)cc1`, the “activity change, negative = cytotoxicity” value was -62.3%. The result for `CC(=O)N1c2ccc(S(=O)(=O)N3CCC(C(=O)N4CCN(c5cc(Cl)ccc5C)CC4)CC3)cc2CC1C` (stereo not drawn) reads 1.7%. In the case of `CCN(c1ccccc1)S(=O)(=O)c1ccc(Cl)c(NC(=O)CN(C)Cc2cccc(F)c2)c1`, the “activity change, negative = cytotoxicity” value was -10.9%.

On to `Cc1cccc(C)c1NC(=O)CN(C)C(=O)c1cc(S(=O)(=O)N(C)C)ccc1N1CCCC1`, for which the “activity change, negative = cytotoxicity” value was 5.64%. As for `Oc1c(C(c2cccs2)N2CCC3(CC2)OCCO3)sc2ncnn12` (stereo not drawn), the figure is -1.02%. The result for `CCOC(=O)/C(=C\c1ccc([N+](=O)[O-])cc1)C(=O)c1cc(C(C)=O)c(Nc2ccccc2)s1` reads -7.79%.

As for `CCOC(=O)c1[nH]c(C)c(/C(O)=C2\C(=O)C(=O)N(CCCN3CCOCC3)C2c2cccs2)c1C` (stereo not drawn), the “activity change, negative = cytotoxicity” value is 0.789%. The result for `CN1C(=O)c2cccc(NCCCCCCN3C(=O)c4ccccc4C3=O)c2C1=O` reads -5.25%; that for `Cc1ccc(C)c(N2CCN(S(=O)(=O)c3ccc4[nH]c(=O)ccc4c3)CC2)c1`, 3.47%. The result for `Nc1cc(=O)[nH]c(SCC(=O)Nc2cccc([N+](=O)[O-])c2)n1` reads -5.8%. The result for `CC1Cc2ccccc2N1Cc1cccc(S(=O)(=O)N(C)C)c1` (stereo not drawn) reads -3.11%; that for `Cc1cccc(-c2noc(CN(C(=O)C(c3ccccc3)c3ccccc3)C(C)C)n2)c1`, -14.7%; that for `CCCCNc1cccc2c1S(=O)(=O)N(CCCC)CC(COCc1ccccc1)O2` (stereo not drawn), -6.62%. Take `C=CCn1c(C)cc(C(=O)CN2C(=O)c3ccccc3S2(=O)=O)c1C`: the “activity change, negative = cytotoxicity” value is -11.7%. The result for `CC(NNC(=S)N1CCN(c2ccccn2)CC1)c1nccc2ccccc12` (stereo not drawn) reads -14.5%; that for `CCOC(=O)C1=C(C)N(CCCC(=O)O)C(=O)NC1c1ccc2ccccc2c1` (stereo not drawn), -2.41%. The result for `CC1Cc2cc(S(=O)(=O)N3CCC(C(=O)N4CCN(c5ccccc5F)CC4)CC3)ccc2N1C(=O)C1CC1` (stereo not drawn) reads -1.82%; that for `CC(=O)N1c2ccc(S(=O)(=O)N3CCC(C(=O)N4CCN(c5ccccc5F)CC4)CC3)cc2CC1C` (stereo not drawn), 4.49%; that for `CC(=O)Oc1ccc(OC(C)=O)c(SCCCCCCl)c1`, -11.1%. As for `CN1/C(=C\C(=O)CN2C(=O)NC3(CCCCCC3)C2=O)C(C)(C)c2ccccc21`, the figure is -23%; as for `Cc1ccc(N2C(=O)c3cccc4c([N+](=O)[O-])ccc(c34)C2=O)c2cccnc12`, -22%; as for `O=C(N[C@@H]1C/C=C\C[C@H](CC(=O)N(CCO)Cc2ccccc2)C(=O)NC[C@@H](c2ccccc2)OC1=O)OCC1c2ccccc2-c2ccccc21`, -27%. As for `CN(CC(=O)Nc1cc(S(=O)(=O)N2CCCC2)ccc1Cl)Cc1ccc2c(c1)OCO2`, the “activity change, negative = cytotoxicity” value is -8.05%. The result for `Cc1ccc(NC(=O)NCCCN2CCOCC2)cc1` reads 4.85%; that for `CC12CC(O)C3c4ccc(O)cc4CCC3C1CCC2=O` (stereo not drawn), -11.4%; that for `CCCCCOC(=O)c1[nH]c2c(c1C)C(=O)CC(c1ccco1)C2` (stereo not drawn), -17.9%. The result for `CCOC(=O)CNC(=O)C1(NC(=O)CNC(=O)OCc2ccccc2)CCCC1` (Cbz-Gly-[Ac5c]-Gly-OEt) reads 1.52%. On to `CCC(C)[C@H]1CNC(=S)N1CCc1cc(C(F)(F)F)cc(C(F)(F)F)c1` (stereo partly drawn), for which the “activity change, negative = cytotoxicity” value was -12.5%. In the case of `CC(C)N=C(N)N=C(N)Nc1ccc(Cl)cc1`, the “activity change, negative = cytotoxicity” value was -14.4%. `Cc1cc(C)cc(C(=O)NCC(=O)OCC(=O)NCC(F)(F)F)c1`: the “activity change, negative = cytotoxicity” value was -10.9%. The result for `CSC1SCC2C(=O)N(C)C(C(C)C)C(=O)OCC(NC(=O)c3cnc4ccccc4n3)C(=O)NC(C)C(=O)N(C)C1C(=O)N(C)C(C(C)C)C(=O)OCC(NC(=O)c1cnc3ccccc3n1)C(=O)NC(C)C(=O)N2C` (stereo not drawn) reads -23.9%; that for `O=C1ON=C(c2ccccc2)/C1=C/c1ccc(-c2ccccc2[N+](=O)[O-])o1`, -7.62%. As for `Cc1cc(C(=O)COC(=O)c2ccccc2O)c(C)n1Cc1cccs1`, the figure is 0.392%; as for `COc1ccc2c(CC(=O)OCC(=O)N(C)c3c(N)n(Cc4ccccc4)c(=O)[nH]c3=O)coc2c1`, 0.984%. As for `CC(Oc1ccc(F)cc1)C(=O)N(CCC1=CCCCC1)c1c(N)n(Cc2ccccc2)c(=O)[nH]c1=O` (stereo not drawn), the figure is -32.6%. In the case of `Cn1cccc1Cc1nnc(SCC(=O)NCCc2ccccc2)n1-c1ccc(F)cc1`, the “activity change, negative = cytotoxicity” value is -2.41%.

`CCCOc1ccccc1C1CC(=O)Nc2cc3c(cc21)OCCO3` (stereo not drawn): the “activity change, negative = cytotoxicity” value was -16.2%. As for `COc1cc(C#Cc2c(-c3cncn3C)n(C)c3ccc(-c4ccc(OC)nc4)cc23)cc(OC)c1`, the figure is -10%; as for `O=C(c1n[nH]c(=O)c2ccccc12)N1CCN(C2c3ccccc3-c3ccccc32)CC1`, -7.71%. On to `Cn1cc(CN(CCO)Cc2cccs2)c(-c2cccc(Cl)c2)n1`, for which the “activity change, negative = cytotoxicity” value is -1.41%. The result for `Cc1noc(C)c1COC(=O)[C@@H](NC(=O)c1ccccc1)C(C)C` reads 2.94%. The result for `COc1ccc(CN(C(=O)CSc2nnc(-c3ccc(F)cc3)o2)c2ccc(F)cc2)cc1` reads -3.67%; that for `Fc1ccccc1N1CCN(Cc2nc(-c3ccccc3)no2)CC1`, -9.95%; that for `O=C(Nc1cc2c3c(c1)C1CCCC1CN3CC1CCCC21)c1ccc([N+](=O)[O-])cc1` (stereo not drawn), -8.21%.

The values are drawn from PubChem BioAssay AID624134 (Broad Institute, 2012).
